Laboratory results taken from PubChem BioAssay (NCATS).
Records with an inconclusive call do not appear. The source made the active and inactive calls. Unless noted, the call rests on the fitted dose curve; in most records, active means well fitted curve in the direction sought with a large enough effect; inconclusive means small, poorly fitted or top-dose-only effect, or another doubt; inactive means no such curve, though single readings can be large; an effect the other way counts as inactive or inconclusive.

Legend:
[1] = target: Lysosomal acid glucosylceramidase (Homo sapiens) (UniProt P04062); assay: Glucocerebrosidase-p2 (AID 348; in the data active means potency below about 10 µM; further: potency means the concentration at half of the fitted maximal effect); conditions: purified GBA, blue fluorogenic substrate, 40 min
In short: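 Normal human glucocerebrosidase (0.2 nM) with blue fluorogenic substrate (80 uM final) in citrate/phosphate pH 5.9 with 10mM sodium taurocholate, 0.01% tween-20; 40 min RT, NaOH/glycine stop; fluorescence Ex 365/Em 440; AC50 from a titration from 0.6 nM upwards.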

[2] = AP1 Signaling Pathway (AID 357; active means well fitted curve in either direction with a large enough effect, not every such curve was filed as active;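 further: ME-180 reporter cells stimulated with EGF at its EC50 level; on the % scale 0 is the no-effect control and ±100 the full control effect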); conditions: ME-180 AP-1-bla reporter, EGF-induced, beta-lactamase ratio, 5 h; at 7.69 µM (top of the series) unless noted
In short: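 Cells are seeded overnight, exposed to compound titrations and an EC50 level of EGF for 5 hours at 37 °C, then loaded with CCF4 dye for 2.5 hours. Beta-lactamase activity under the AP-1 element is read as a blue/green ratio.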

[3] = target: Cytochrome P450 1A2 (Homo sapiens) (UniProt P05177); assay: p450-cyp1a2 (AID 410; calls by dose curve; further: potency means the concentration at half of the fitted maximal effect); conditions: recombinant CYP1A2, luciferin-ME demethylation, luminescence; series mostly up to 57 µM
In short: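 Read-out is luminescence from luciferin produced by CYP1A2 demethylation of Luciferin-ME (100uM, at Km). Detection reagent stopped the 60 min NADPH-dependent reaction; signals were normalized to 57 uM furafylline.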

[4] = NFAT Signaling Pathway (AID 444; active means well fitted curve in either direction with a large enough effect, not every such curve was filed as active;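 further: carbachol stimulus at about its EC50 of 1 µM final; on the % scale 0 is the no-effect control and ±100 the full control effect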); conditions: Jurkat NFAT-bla M1, carbachol, beta-lactamase ratio, 5 h; at 7.69 µM (top of the series) unless noted
In short: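 Read-out: CCF4 FRET ratio (460 nm/530 nm) after 1 h RT dye loading, used for %activity and AC50 from titration series. Cells: Jurkat NFAT-β-lactamase/M1 line, treated with compound plus 1 uM carbachol for 5 h, 37 °C.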

[5] = Stat Signaling Pathway (AID 446; active means well fitted curve in either direction with a large enough effect, not every such curve was filed as active;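 further: ME-180 cervical cancer cells given 40 pM IL-6 alongside compound; SIE-controlled beta-lactamase reporter measured as 460/530 nm FRET emission ratio; on the % scale 0 is the no-effect control and ±100 the full control effect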); conditions: ME-180 SIE beta-lactamase reporter, IL-6 stimulated, 5 h; at 7.69 µM (top of the series) unless noted
In short: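 Emission at 460 and 530 nm (excitation 405 nm) reports SIE-controlled beta-lactamase in ME-180 cells. Cells received compound with 40 pM IL-6 for 5 hrs at 37 C; data scaled between 300 pM IL-6 and 125 nM JAK-inhibitor controls.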

[6] = target: Glucocorticoid receptor (Homo sapiens) (UniProt P04150); assay: GR-GFP Redistribution (AID 450;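 active means compounds whose dose series gives a full or clear partial fitted curve of increased nuclear translocation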; further: potency means the concentration at half of the fitted maximal effect); conditions: U2OS GR-GFP nuclear translocation, laser cytometry, 2 h
[7] = target: Glucocorticoid receptor (Homo sapiens) (UniProt P04150); assay: GR-EFC Redistribution (AID 451; calls by dose curve; further: potency means the concentration at half of the fitted maximal effect); conditions: CHO-K1 GR-EFC translocation, beta-gal luminescence, 2 h
In short: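 Translocation of GR-ED fusion to nuclear EA restores b-gal, read by luminescence after 1 h room-temperature detection. Engineered CHO-K1 biosensor cells, 1,000/well, exposed 2 h at 37 C to titrations up to 46 uM final.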

[8] = target: Cytochrome P450 3A4 (Homo sapiens) (UniProt P08684); assay: qHTS Assay for Inhibitors and Substrates of Cytochrome P450 3A4 (AID 884); conditions: recombinant CYP3A4, Luciferin-PPXE luminescence; series mostly up to 57.1 µM; further: potency means the concentration at half of the fitted maximal effect; nearly all actives have a fitted effect of over 50% in size
In short: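 Luminescent readout of luciferin produced by CYP3A4 (20 nM) dealkylation of Luciferin-PPXE, 25 uM (its KM). NADPH-driven reaction ran 60 min at RT after 10 min compound preincubation; data scaled to 57 uM ketoconazole as 100% inhibition.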

[9] = target: Cytochrome P450 3A4 (Homo sapiens) (UniProt P08684); assay: qHTS Assay for Activators of Cytochrome P450 3A4 (AID 885); conditions: recombinant CYP3A4, Luciferin-PPXE luminescence, 60 min; series mostly up to 57.1 µM; further: nearly all actives have a fitted effect of over 65% in size
In short: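 Activators are scored by enhanced luminescence from CYP3A4 conversion of luciferin-PPXE (25uM, equal to KM) to luciferin, after 60 min at RT with an NADPH-regenerating system.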

[10] = target: Cytochrome P450 2C19 (Homo sapiens) (UniProt P33261); assay: qHTS Assay for Inhibitors and Substrates of Cytochrome P450 2C19 (AID 899); conditions: recombinant CYP2C19, luciferin-H EGE luminescence; series mostly up to 57.1 µM; further: potency means the concentration at half of the fitted maximal effect; nearly all actives have a fitted effect of over 60% in size
In short: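 Reactions contain 5nM enzyme, 10uM Luciferin-H EGE (KM) and 50mM KPO4; compound preincubates 10 min at 37C, NADPH regeneration starts turnover for 60 min. Luminescence after detection reagent gives activity.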

[11] = target: Dual specificity protein kinase CLK4 (Homo sapiens) (UniProt Q9HAZ1); assay: qHTS Assay for Inhibitors of CDC-like Kinase 4 (ADP-FP Assay) (AID 1795); conditions: Transcreener ADP fluorescence polarization; series mostly up to 50 µM; further: on the % scale 0 is the no-effect control and ±100 the full control effect; nearly all actives have a fitted effect of over 60% in size
In short: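 Recombinant human Clk4 (6.25 nM) phosphorylated RS repeat peptide (100 uM) with 1 uM ATP in Tris pH 7.5/MgCl2/EGTA/DTT/Triton buffer for one hour. ADP was quantified by Transcreener competitive fluorescence polarization against an ADP calibration curve.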

[12] = target: Ubiquitin carboxyl-terminal hydrolase 1 (Homo sapiens) (UniProt O94782); assay: Inhibitors of USP1/UAF1: Pilot qHTS (AID 504865); conditions: purified USP1/UAF1, Ub-rhodamine cleavage fluorescence; series mostly up to 54.9 µM;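 further: rhodamine fluorescence freed from ubiquitin-rhodamine substrate followed over time; top concentration of the series differs between compounds; on the % scale 0 is the no-effect control and ±100 the full control effect; nearly all actives have a fitted effect of over 35% in size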
In short: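 USP1/UAF1 complex (1nM) preincubated with compound 15 min at room temperature, then Ub-Rho substrate (150nM final) added. Fluorescence read kinetically at 480/540 nm, 6 reads every 60 seconds. Buffer: 50mM HEPES pH 7.8, 0.5mM EDTA, 0.1 mg/ml BSA, 1mM TCEP, 0.01% Tween-20.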

[13] = Primary qHTS for small molecule stabilizers of the endoplasmic reticulum resident proteome: Secreted ER Calcium Modulated Protein (SERCaMP) assay (AID 1508630); conditions: SH-SY5Y GLuc-SERCaMP (Gaussia luciferase released on ER calcium loss) secretion, thapsigargin, luminescence; series mostly up to 38.4 µM; further: on the % scale 0 is the no-effect control and ±100 the full control effect
In short: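 The SH-SY5Y reporter protocol was run at 3 concentrations up to 38.3 uM (primary) or 11 concentrations (follow-up): 16 h compound, 100 nM thapsigargin for 4 h, then extracellular luciferase luminescence.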

[14] = target: Mitogen-activated protein kinase 10 (Mus musculus) (UniProt Q61831); assay: JNK3 AlphaScreen Assay (AID 530; active means well fitted curve in either direction with a large enough effect, not every such curve was filed as active); conditions: JNK3 lysate, c-Jun phosphorylation; series mostly up to 57.1 µM
In short: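 Kinase buffer: 20 mM Tris-HCl pH 7.6, 10 mM MgCl2, 1 mM DTT, 0.1 mM Na3VO4, 0.01% Tween-20; ATP 10 uM. Substrate biotin-GST-cJun(1-79), enzyme from activated HepG2 lysates. Detection by Ser73 phospho-antibody AlphaScreen.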

[15] = target: 3',5'-cyclic-AMP phosphodiesterase 4B (Homo sapiens) (UniProt Q07343); assay: qHTS Assay for Inhibitors of PDE-IV (AID 607; active means well fitted activation curve with a large enough effect in the main read-out, with a control signal flat, not every such curve was filed as active; further: % of control where 0% means no effect); conditions: HEK293 ACTOne CNG channel cells, membrane potential fluorescence; series mostly up to 22.9 µM
In short: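 The readout is membrane depolarisation from a cAMP-sensing CNG channel, detected with a potential dye at ex 535/em 590. Cells were HEK293-derived (endogenous PDE-IV) at 1000 cells/well, titrated up to 22.9 uM final.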

[16] = qHTS Assay for Identification of Small Molecule Agonists for Hypoxia Response Element Signaling Pathway (AID 914; active means well fitted activation curve with a large enough effect in the signal ratio, with a control signal flat, not every such curve was filed as active; the % refers to the signal ratio; further: % of control where 0% means no effect); conditions: ME-180 (cervical carcinoma) HRE-bla reporter, beta-lactamase ratio, CoCl2, 17 h; activation: active compounds read high
In short: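 Reporter activity (beta-lactamase, CCF4 460nm/530nm ratio) in HRE-bla ME-180 cells is recorded after 17 h compound exposure with EC50 CoCl2 at 37 degrees Celsius. AC50 values come from titration data.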

[17] = target: Cytochrome P450 2D6 (Homo sapiens) (UniProt P10635); assay: qHTS Assay for Inhibitors and Substrates of Cytochrome P450 2D6 (AID 891); conditions: recombinant CYP2D6, luciferin-ME EGE luminescence; series mostly up to 57.1 µM; further: potency means the concentration at half of the fitted maximal effect; nearly all actives have a fitted effect of over 60% in size
In short: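 Luminescent read-out of luciferin formed by 5 nM human CYP2D6 demethylating 30 uM Luciferin-ME EGE (Km level) over 60 min at room temperature after NADPH regeneration addition. Data normalized to full inhibition by 1.43 uM quinidine.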

Glucocorticoid receptor (Homo sapiens), sequence (P04150 whole entry, looked up, the tested form may be a part): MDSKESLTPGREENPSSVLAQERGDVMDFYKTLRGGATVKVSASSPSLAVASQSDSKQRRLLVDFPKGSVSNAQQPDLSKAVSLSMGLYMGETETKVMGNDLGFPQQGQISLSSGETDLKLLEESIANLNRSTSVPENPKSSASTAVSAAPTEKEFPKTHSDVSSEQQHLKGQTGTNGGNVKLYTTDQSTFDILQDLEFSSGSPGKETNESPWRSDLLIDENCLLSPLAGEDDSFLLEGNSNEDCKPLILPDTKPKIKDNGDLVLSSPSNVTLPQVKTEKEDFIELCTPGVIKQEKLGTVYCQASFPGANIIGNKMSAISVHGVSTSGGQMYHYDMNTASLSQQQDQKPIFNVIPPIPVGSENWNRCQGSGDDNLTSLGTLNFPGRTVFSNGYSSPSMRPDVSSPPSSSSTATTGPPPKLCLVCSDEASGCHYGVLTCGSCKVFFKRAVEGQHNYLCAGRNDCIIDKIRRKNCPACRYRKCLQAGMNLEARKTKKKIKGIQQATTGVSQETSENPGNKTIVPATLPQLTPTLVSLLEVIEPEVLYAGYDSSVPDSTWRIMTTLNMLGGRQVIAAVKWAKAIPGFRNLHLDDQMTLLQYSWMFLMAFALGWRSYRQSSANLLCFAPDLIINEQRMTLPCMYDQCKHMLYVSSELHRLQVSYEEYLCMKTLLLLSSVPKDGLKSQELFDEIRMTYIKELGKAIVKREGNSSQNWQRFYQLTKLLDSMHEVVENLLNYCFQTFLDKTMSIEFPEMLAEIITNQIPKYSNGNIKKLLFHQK
Dual specificity protein kinase CLK4 (Homo sapiens), sequence (Q9HAZ1 whole entry, looked up): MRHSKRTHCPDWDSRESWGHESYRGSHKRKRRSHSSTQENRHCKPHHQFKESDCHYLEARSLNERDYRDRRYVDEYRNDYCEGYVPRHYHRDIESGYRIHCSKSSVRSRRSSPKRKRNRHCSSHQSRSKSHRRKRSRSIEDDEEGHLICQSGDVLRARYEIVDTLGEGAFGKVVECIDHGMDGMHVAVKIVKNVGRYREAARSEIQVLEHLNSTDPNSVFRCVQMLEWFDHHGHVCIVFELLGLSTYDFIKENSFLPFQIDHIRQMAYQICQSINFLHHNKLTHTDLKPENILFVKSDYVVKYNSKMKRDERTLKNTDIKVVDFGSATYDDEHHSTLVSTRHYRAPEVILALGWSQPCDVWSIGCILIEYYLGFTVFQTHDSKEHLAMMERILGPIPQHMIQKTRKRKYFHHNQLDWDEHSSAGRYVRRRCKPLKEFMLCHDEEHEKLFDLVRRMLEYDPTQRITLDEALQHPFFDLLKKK
Lysosomal acid glucosylceramidase (Homo sapiens), sequence (P04062 whole entry, looked up): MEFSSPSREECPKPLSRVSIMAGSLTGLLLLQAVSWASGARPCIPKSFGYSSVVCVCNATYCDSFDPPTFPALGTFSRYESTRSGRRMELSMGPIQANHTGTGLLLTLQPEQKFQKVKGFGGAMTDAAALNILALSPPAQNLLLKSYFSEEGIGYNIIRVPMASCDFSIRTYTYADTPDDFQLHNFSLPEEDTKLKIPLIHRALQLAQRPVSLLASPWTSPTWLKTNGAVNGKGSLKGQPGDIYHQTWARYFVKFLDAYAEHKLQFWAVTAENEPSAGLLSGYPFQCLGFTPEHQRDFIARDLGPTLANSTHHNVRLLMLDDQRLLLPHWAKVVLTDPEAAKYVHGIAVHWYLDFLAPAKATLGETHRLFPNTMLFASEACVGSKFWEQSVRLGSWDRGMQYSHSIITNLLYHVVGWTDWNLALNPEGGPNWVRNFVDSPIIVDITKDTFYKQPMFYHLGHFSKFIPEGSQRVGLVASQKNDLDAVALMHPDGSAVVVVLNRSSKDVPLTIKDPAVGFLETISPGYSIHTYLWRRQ
3',5'-cyclic-AMP phosphodiesterase 4B (Homo sapiens), sequence (Q07343 whole entry, looked up): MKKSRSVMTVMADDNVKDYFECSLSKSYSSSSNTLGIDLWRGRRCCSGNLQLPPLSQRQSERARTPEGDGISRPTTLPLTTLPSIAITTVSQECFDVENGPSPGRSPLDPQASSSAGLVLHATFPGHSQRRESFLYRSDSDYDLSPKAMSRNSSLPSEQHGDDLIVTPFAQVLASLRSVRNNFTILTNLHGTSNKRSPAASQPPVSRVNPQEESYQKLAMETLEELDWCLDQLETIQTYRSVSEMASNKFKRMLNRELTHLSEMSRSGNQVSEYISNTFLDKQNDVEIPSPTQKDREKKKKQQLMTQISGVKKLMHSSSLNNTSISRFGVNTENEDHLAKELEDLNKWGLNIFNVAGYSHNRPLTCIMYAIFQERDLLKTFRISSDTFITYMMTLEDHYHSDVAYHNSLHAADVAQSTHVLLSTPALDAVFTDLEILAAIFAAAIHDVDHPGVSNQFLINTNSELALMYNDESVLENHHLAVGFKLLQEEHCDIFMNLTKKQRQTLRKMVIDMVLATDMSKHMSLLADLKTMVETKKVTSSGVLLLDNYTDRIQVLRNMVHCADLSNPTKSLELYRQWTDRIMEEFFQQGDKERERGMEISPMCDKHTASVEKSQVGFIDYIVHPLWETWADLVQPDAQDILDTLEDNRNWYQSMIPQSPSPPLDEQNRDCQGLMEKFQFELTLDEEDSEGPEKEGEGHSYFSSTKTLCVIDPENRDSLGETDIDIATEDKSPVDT
Ubiquitin carboxyl-terminal hydrolase 1 (Homo sapiens), sequence (O94782 whole entry, looked up): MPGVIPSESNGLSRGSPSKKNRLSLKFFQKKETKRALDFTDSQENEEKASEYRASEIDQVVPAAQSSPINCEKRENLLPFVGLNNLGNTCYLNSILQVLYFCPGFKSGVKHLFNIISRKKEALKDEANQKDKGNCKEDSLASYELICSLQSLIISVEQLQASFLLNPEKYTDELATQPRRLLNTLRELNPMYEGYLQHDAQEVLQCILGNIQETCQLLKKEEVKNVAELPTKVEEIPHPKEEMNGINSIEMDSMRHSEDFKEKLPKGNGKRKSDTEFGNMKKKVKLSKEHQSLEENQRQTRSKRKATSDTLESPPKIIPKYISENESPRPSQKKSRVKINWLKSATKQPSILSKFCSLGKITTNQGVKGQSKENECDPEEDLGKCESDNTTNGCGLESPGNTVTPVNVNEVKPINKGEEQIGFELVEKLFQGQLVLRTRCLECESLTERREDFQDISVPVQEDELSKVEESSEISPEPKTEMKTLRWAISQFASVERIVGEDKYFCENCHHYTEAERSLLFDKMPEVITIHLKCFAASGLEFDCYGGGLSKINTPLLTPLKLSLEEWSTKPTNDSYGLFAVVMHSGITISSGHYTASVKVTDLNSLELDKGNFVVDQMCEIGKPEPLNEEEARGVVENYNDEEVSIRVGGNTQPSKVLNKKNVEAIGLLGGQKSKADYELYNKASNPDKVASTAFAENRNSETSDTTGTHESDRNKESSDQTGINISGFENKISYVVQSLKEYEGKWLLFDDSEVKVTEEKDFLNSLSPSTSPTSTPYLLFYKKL
Cytochrome P450 3A4 (Homo sapiens), sequence (P08684 whole entry, looked up): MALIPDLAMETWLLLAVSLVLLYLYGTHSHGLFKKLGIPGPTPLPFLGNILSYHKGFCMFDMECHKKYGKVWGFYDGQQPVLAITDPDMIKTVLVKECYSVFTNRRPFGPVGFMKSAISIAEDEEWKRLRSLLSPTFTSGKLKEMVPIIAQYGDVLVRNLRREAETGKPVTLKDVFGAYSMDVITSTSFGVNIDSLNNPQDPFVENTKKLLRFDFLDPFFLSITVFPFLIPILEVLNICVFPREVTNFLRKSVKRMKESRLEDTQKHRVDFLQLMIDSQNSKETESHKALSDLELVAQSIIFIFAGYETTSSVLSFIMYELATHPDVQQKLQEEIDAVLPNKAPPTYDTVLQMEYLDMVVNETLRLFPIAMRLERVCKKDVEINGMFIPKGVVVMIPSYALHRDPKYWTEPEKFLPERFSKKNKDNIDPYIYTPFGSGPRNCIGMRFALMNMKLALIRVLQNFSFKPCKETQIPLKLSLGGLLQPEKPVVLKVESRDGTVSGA
Cytochrome P450 1A2 (Homo sapiens), sequence (P05177 whole entry, looked up): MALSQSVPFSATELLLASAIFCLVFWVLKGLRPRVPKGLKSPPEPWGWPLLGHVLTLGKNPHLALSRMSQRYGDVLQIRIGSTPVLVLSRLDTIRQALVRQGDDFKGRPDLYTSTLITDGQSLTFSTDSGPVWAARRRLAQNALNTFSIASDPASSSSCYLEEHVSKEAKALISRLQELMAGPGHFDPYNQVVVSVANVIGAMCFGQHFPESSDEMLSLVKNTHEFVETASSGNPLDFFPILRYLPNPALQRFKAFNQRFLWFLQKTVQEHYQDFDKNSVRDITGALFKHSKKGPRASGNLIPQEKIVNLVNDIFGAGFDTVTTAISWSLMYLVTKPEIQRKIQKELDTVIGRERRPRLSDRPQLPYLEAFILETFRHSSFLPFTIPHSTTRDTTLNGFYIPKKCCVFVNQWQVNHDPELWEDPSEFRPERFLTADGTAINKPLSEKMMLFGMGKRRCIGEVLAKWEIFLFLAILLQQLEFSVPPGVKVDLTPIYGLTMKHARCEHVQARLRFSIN
Cytochrome P450 2C19 (Homo sapiens), sequence (P33261 whole entry, looked up): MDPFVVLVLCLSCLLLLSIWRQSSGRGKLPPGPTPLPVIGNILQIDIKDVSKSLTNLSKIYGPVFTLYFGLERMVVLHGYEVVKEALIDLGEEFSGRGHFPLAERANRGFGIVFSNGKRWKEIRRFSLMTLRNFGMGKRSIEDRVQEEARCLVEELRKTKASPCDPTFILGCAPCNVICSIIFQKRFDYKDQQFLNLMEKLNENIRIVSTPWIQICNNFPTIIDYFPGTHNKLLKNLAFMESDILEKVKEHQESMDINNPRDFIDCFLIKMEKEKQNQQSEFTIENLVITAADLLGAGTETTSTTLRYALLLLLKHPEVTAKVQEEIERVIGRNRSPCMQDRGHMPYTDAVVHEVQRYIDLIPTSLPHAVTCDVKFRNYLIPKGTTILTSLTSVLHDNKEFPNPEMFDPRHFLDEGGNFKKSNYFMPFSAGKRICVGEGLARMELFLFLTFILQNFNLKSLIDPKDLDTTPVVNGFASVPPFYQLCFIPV

CN(C)c1ccc(-c2cncnc2Nc2ccccc2)cc1
inactive: Potency [1] > 11.4 µM | activity change, negative = inhibition [2] -29.4% | activity change, negative = inhibition [4] -2.66% | activity, negative = inhibition [5] -12% | Potency [6] > 46 µM | Potency [7] > 46 µM | Potency [9] | Potency [11] | Potency [12] | outcome [13]
active: Potency [3] 0.398 µM | Potency [8] 0.631 µM | Potency [10] 0.316 µM

CN(C)C(=O)c1ccc(-c2nccc(-n3ccnc3)n2)cc1
inactive: Potency [1] > 11.4 µM | activity change, negative = inhibition [2] 4.46% | activity change, negative = inhibition [4] 5.95% | Potency [6] > 46 µM | Potency [7] > 46 µM | Potency [14] | Potency [15] | Potency [9] | Potency [11] | Potency [12] | outcome [13]
active: Potency [3] 15.8 µM

CN(C)c1ccc(-c2cncnc2NCc2cccnc2)cc1
inactive: Potency [1] > 11.4 µM | activity change, negative = inhibition [2] -12.4% | activity change, negative = inhibition [4] 8.27% | activity, negative = inhibition [5] -10% | Potency [6] > 46 µM | Potency [7] > 46 µM | Potency [14] | Potency [15] | Potency [9] | activation [16] 1.46% | Potency [11] | outcome [13]
active: Potency [3] 1 µM | Potency [8] 0.631 µM | Potency [10] 0.0316 µM

CN(C)C(=O)c1ccc(-c2ccc3ncnc(NCc4ccccc4)c3c2)cc1
active: Potency [3] 15.8 µM
inactive: Potency [1] > 11.4 µM | activity change, negative = inhibition [4] 13% | activity, negative = inhibition [5] 7.31% | Potency [6] > 46 µM | Potency [7] > 46 µM | Potency [14] | Potency [9] | Potency [11] | Potency [12] | outcome [13]

Cc1noc(C)c1-c1nc(N(C)C)c2ccccc2n1
active: Potency [3] 0.0398 µM
inactive: Potency [1] > 11.4 µM | activity change, negative = inhibition [4] 3.94% | activity, negative = inhibition [5] 4.14% | Potency [6] > 46 µM | Potency [7] > 46 µM | Potency [14] | Potency [15] | Potency [9] | Potency [11] | Potency [12] | outcome [13]

CCNc1ncc2nc(-c3cccc(C#N)c3)c(=O)n(CCC#N)c2n1
active: Potency [3] 0.631 µM | Potency [17] 0.0316 µM
inactive: Potency [1] > 11.4 µM | activity change, negative = inhibition [2] 12.8% | activity change, negative = inhibition [4] -1.23% | activity, negative = inhibition [5] 14.1% | Potency [6] > 9.22 µM | Potency [7] > 46 µM | Potency [14] | Potency [9] | Potency [11] | Potency [12] | outcome [13]
